Data: PubChem BioAssay (Tox21)
Inconclusive results are not listed. Calls of active or inactive are those of the source. Unless noted, calls follow the shape of the dose curve; as a rule, active = well fitted curve in the direction sought with a large enough effect in the repeat runs; inconclusive = weak or mixed curves; inactive = no such curve, though single readings can be large; an effect the other way counts as inactive or inconclusive.

Columns and labels:
[1] = molecular target: Luciferin 4-monooxygenase (Photinus pyralis) (UniProt P08659); experiment: qHTS assay to identify small molecule inhibitors of firefly luciferase (AID 1224835); also: nearly all actives have a fitted effect of over 25% in size; also: potency is read from the fitted curve at half-maximal effect
Chain of Luciferin 4-monooxygenase (Photinus pyralis) (P08659 whole entry, looked up): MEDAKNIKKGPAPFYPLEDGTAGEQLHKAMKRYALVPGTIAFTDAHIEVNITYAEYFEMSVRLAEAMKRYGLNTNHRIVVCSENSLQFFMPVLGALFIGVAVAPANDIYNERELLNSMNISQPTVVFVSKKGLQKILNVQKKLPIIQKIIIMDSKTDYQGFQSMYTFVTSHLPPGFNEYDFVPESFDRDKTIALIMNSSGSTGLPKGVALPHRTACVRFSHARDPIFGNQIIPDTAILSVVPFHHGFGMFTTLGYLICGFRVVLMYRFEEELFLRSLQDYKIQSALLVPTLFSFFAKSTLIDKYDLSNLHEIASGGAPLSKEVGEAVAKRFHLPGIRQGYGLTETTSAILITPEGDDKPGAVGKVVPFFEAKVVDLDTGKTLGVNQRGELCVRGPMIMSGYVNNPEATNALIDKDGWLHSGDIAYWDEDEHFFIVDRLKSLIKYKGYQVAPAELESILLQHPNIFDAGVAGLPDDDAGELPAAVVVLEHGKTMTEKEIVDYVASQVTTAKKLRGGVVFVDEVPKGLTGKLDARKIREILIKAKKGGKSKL
Outline: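 Biochemical qHTS: compounds run as interplate titrations against purified firefly enzyme, with D-luciferin and ATP each at its KM concentration. Light output recorded by CCD imaging.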

[2] = qHTS assay to identify small molecule agonists of the constitutive androstane receptor (CAR) signaling pathway - cell viability counter screen (AID 1224836); also: series mostly up to about 92 µM; nearly all actives have a fitted effect of over 45% in size
Outline: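 HepG2 cells stably carrying hCAR and a CYP2B6-2.2kb reporter were plated 4 h, then given compounds at 15 concentrations plus PK11195 (final 0.75 uM). After 23 h at 37 C, viability was read by CellTiter-Fluor fluorescence.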

[3] = qHTS assay to identify small molecule antagonists of the constitutive androstane receptor (CAR) signaling pathway - cell viability counter screen (AID 1224837); also: nearly all actives have a fitted effect of over 45% in size; also: potency is read from the fitted curve at half-maximal effect
Outline: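 Cells are seeded, rested 4 hr at 37 C/5% CO2, dosed with compound (15-point series) and 50 nM CITCO, incubated a further 23 hr, and then CellTiter-Fluor reagent is added before fluorescence is read. The line is HepG2 with stable hCAR and CYP2B6-2.2kb.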

[4] = qHTS assay to identify small molecule agonists of the estrogen related receptor signaling pathway with the pleiotropic PPARgamma coactivator (PGC) from Tox21 10K library (AID 1224842); also: nearly all actives have a fitted effect of over 15% in size; also: potency is read from the fitted curve at half-maximal effect
Outline: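 PGC/ERR reporter cell line, 2,000 cells per well, incubated 6 h at 37 C before 23 nL compound in DMSO was added. After 18 h at 37 C, One-Glo luminescence read following 30 min at room temperature.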

[5] = molecular target: Thyrotropin receptor (Homo sapiens) (UniProt P16473); experiment: qHTS assay to identify small molecule agonists of the thyroid stimulating hormone receptor (TSHR) signaling pathway (AID 1224843; calls by dose curve; also: nearly all actives have a fitted effect of over 45% in size; also: potency is read from the fitted curve at half-maximal effect)
Chain of Thyrotropin receptor (Homo sapiens) (P16473 whole entry, looked up): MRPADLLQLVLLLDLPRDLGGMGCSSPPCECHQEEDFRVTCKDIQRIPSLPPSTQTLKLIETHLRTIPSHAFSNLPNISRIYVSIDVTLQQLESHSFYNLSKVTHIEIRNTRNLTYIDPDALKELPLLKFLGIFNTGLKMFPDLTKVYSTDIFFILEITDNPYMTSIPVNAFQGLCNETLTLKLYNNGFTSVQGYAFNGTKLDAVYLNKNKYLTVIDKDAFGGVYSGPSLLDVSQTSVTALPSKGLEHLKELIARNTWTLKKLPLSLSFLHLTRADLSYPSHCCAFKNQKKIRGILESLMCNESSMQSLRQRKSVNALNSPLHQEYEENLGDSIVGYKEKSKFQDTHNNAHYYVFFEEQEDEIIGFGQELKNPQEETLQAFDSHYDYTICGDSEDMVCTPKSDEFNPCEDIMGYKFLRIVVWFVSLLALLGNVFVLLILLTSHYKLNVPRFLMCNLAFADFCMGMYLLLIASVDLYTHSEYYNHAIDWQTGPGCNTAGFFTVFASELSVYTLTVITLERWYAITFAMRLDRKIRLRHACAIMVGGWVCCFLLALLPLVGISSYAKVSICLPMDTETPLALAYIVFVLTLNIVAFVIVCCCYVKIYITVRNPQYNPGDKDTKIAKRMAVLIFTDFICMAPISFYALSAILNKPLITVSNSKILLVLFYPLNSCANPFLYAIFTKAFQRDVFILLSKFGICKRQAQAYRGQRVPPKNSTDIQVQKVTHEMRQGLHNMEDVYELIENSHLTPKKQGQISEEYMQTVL
Outline: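 Agonist-mode screen: TSHR HEK293 cells received test chemicals for half an hour at room temperature, then HTRF cAMP detection reagents for one hour prior to fluorescence measurement. Each chemical ran as a 15-concentration series, triplicated.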

[6] = qHTS assay to identify small molecule agonists of the hypoxia (HIF-1) signaling pathway - cell viability counter screen (AID 1224844; calls by dose curve; also: nearly all actives have a fitted effect of over 50% in size)
Outline: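 Viability counter screen: HRE-bla ME-180 cells plated 5 hrs before compound addition, treated 17 hrs at 37C and 5% CO2, then CellTiter-Glo added after the FRET reporter read; luminescence after 30 min.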

[7] = molecular target: Nuclear receptor subfamily 1 group I member 3 (Homo sapiens) (UniProt Q14994); experiment: qHTS assay to identify small molecule agonists of the constitutive androstane receptor (CAR) signaling pathway (AID 1224839); also: nearly all actives have a fitted effect of over 15% in size; also: potency is read from the fitted curve at half-maximal effect
Chain of Nuclear receptor subfamily 1 group I member 3 (Homo sapiens) (Q14994 whole entry, looked up): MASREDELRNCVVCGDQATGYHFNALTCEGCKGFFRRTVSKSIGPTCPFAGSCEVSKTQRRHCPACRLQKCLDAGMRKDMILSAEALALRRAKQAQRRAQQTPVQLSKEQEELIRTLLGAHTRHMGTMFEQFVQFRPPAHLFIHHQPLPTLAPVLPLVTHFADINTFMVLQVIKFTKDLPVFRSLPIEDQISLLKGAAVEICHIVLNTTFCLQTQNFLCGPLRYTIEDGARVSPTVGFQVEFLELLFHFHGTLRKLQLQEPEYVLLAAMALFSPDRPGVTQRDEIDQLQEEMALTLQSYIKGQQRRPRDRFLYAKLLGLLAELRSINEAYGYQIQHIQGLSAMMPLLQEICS
Outline: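 HepG2 cells stably expressing hCAR and a CYP2B6-2.2kb luciferase reporter were treated with compounds at 15 concentrations plus 0.75 uM PK11195 (final) for 24 h at 37 C; luminescence was read after ONE-Glo addition.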

[8] = qHTS assay to identify small molecule antagonists of the estrogen related receptor signaling pathway with the pleiotropic PPARgamma coactivator (PGC) from Tox21 10K library (AID 1224841; call rule not given here; also: actives are mostly falling curves and most rising ones were filed inactive; nearly all actives have a fitted effect of over 50% in size; also: potency is read from the fitted curve at half-maximal effect)
Outline: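 Cells stably carrying the PGC/ERR reporter, seeded at 2,000 per well, received pin-transferred compounds 6 h post-plating. Exposure lasted 18 h at 37 C. Signal: One-Glo luminescence.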

[9] = molecular target: Nuclear receptor subfamily 1 group I member 3 (Homo sapiens) (UniProt Q14994); experiment: qHTS assay to identify small molecule antagonists of the constitutive androstane receptor (CAR) signaling pathway (AID 1224838); also: nearly all actives have a fitted effect of over 40% in size
Outline: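 Luminescence from a CYP2B6-2.2kb promoter reporter in hCAR-expressing HepG2 cells reflects CAR signaling. Cells received compounds at 15 concentrations and 50 nM CITCO (final), then incubated 24 h at 37 C/5% CO2.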

[10] = qHTS assay to identify small molecule antagonists of the estrogen related receptor signaling pathway with the pleiotropic PPARgamma coactivator (PGC) from Tox21 10K library - cell viability counter screen (AID 1224840; active = well fitted cell-killing curve with a large enough effect in the repeat runs, not every such curve was filed as active; also: nearly all actives have a fitted effect of over 40% in size; also: potency is read from the fitted curve at half-maximal effect)
Outline: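 Cell viability is measured by CellTiter-Fluor fluorescence in PGC/ERR cells that receive compounds after a 6-hour attachment period and are then incubated 17.5 hours at 37 C.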

Measured: Potency

CC[N+](C)(CC)CCOC(=O)C(O)(c1ccccc1)C1CCCCC1 (configuration not stated)
inactive: [1] | [2] | [3] | [4] | [5] | [6]

COc1ccc(-c2nc3ccc(C4=NNC(=O)CC4C)cc3[nH]2)cc1 (configuration not stated)
active: [1] 8.71 µM | [7] 3.76 µM | [4] 8.41 µM | [5] 9.44 µM
inactive: [2] | [8] | [6]

CN(C)CCN(Cc1ccsc1)c1ccccn1
inactive: [1] | [2] | [9] | [7] | [10] | [6]

CCCn1cnc2c1c(=O)n(CCCCC(C)=O)c(=O)n2C
not listed: [3]
inactive: all other assays above

COCC(C)OC(C)=O (configuration not stated)
inactive: [1] | [2] | [9] | [7] | [10] | [6]

Nc1ccc([N+](=O)[O-])c(C(F)(F)F)c1
not listed: [3] | [9]
inactive: all other assays above

O=C1[C@H]2CCCC[C@H]2C(=O)N1CCCCN1CCN(c2nsc3ccccc23)CC1
not listed: [3] | [8] | [10]
inactive: all other assays above

O=C1CCCCCCCCCCCC(=O)OCCO1
inactive: [1] | [2] | [10] | [8] | [4] | [6]

C=CC1CC2C=CC1C2 (configuration not stated)
inactive: [1] | [2] | [9] | [10] | [6]

Cc1ccc(C(=O)Oc2ccc(C(O)CNC(C)(C)C)cc2OC(=O)c2ccc(C)cc2)cc1 (configuration not stated)
active: [5] 0.0473 µM
inactive: [1] | [2] | [3] | [6]

O=C(NCCO[N+](=O)[O-])c1cccnc1
inactive: [1] | [2] | [9] | [5] | [6]

CCOC(=O)C(O)c1ccccc1 (configuration not stated)
not listed: [3]
inactive: all other assays above

CC(C)CC(=O)C1C(=O)c2ccccc2C1=O
active: [8] 27.3 µM
not listed: [3] | [7] | [10]
inactive: all other assays above

NC(=O)C(c1ccccc1)(c1ccccc1)[C@@H]1CCN(CCc2ccc3c(c2)CCO3)C1
inactive: [1] | [2] | [10] | [4] | [5] | [6]

CC1=CC=C(C(C)C)CC1
inactive: [1] | [2] | [9] | [7] | [10] | [6]

CC(C)(O)c1ccc(CNC(=O)c2cccnc2Oc2ccc(F)cc2)cc1
active: [7] 27.3 µM | [8] 48.6 µM
not listed: [3] | [9]
inactive: all other assays above

C=CCOc1ccccc1OCC(O)CNC(C)C (configuration not stated)
not listed: [3] | [5] | [10]
inactive: all other assays above

O=C(O)c1ccccc1Cl
inactive: [1] | [2] | [3] | [5] | [6]

CCCCCCCCCCCc1ccccc1
not listed: [3] | [4] | [8]
inactive: all other assays above

CCO[Si](CCCCl)(OCC)OCC
not listed: [3] | [4] | [8]
inactive: all other assays above

COS(=O)(=O)C(F)(F)F
inactive: [1] | [3] | [7] | [10] | [5] | [6]

CC(C)OC(=O)C(C)N(C(=O)c1ccccc1)c1ccc(F)c(Cl)c1 (configuration not stated)
active: [8] 21.7 µM
inactive: [1] | [3] | [9] | [4] | [6]

O=C(O)c1ccc(-n2nc(-c3ccccc3O)nc2-c2ccccc2O)cc1
active: [8] 10.6 µM
not listed: [2] | [5] | [9]
inactive: all other assays above

COc1cc(C(=O)OCCCN2CCCN(CCCOC(=O)c3cc(OC)c(OC)c(OC)c3)CC2)cc(OC)c1OC
inactive: [1] | [9] | [7] | [8] | [4] | [5]

Nc1ccc(N)c2c1C(=O)c1ccccc1C2=O
active: [1] 17.8 µM | [3] 15.4 µM | [10] 19.3 µM | [8] 24.3 µM
inactive: [4] | [6]

Clc1ccc2c(c1)CCc1cccnc1C2=C1CCNCC1
inactive: [1] | [3] | [7] | [6]
